High-throughput results from PubChem BioAssay.
Only some compounds are listed: those with a hit (about 13% of all), similar ones and a draw of the others.
CHX counter: Cycloheximide Counterscreen for Small Molecule Inhibitors of Shiga Toxin. max response, %. cell reporter, cycloheximide protein synthesis inhibition counterscreen. 12% of 300,000 active. AID 2314, 2010; in the data active = max response mostly above about 13%, no sharp cut-off; inactive = mostly below about 14%; note: read at 38.3 µM for the half of the compounds with a filed dose
FMDV inh: High Throughput Screening for Foot and Mouth Disease Virus Antivirals | Potency, µM (series often up to 57.9 µM), hits mostly inhibitors | AID 1159524, 2015 | FMDV antiviral cell-based qHTS | 1.2% of 410,000 active; calls by dose curve; tested in HEK293T cells; note: read-out not given here; nearly all actives have a fitted effect of over 45% in size
Lassa entry inh: qHTS for Inhibitors of binding or entry into cells for Lassa Virus; Lassa virus pseudotype entry inhibition, cell reporter; Potency, µM (top dose mostly 37.9 µM), actives largely listed as inhibitors; 1.2% of 300,000 active; AID 540256, 2011; calls by dose curve; tested in HEK293 cells; note: nearly all actives have a fitted effect of over 50% in size
Shiga toxin inh: A qHTS for Small Molecule Inhibitors of Shiga Toxin. Vero cells, Shiga toxin protein synthesis inhibition reporter. AID 2315, 2010. 9.2% of 290,000 active. inhibition, % at 38.7 µM; in the data active = inhibition mostly above about 28%, no sharp cut-off; inactive = mostly below about 43%
Marburg entry inh: qHTS for inhibitors of binding or entry into cells for Marburg Virus; Potency, µM (highest dose often 37.8 µM), usual class: inhibitors; 1.8% of 300,000 active; Marburg virus pseudotyped entry inhibition, cell reporter; calls by dose curve; tested in HEK293 cells
HCV inh: qHTS Assay for Inhibitors of Hepatitis C Virus (HCV) | Huh7.5.1 HCVcc-Cre infection, luciferase reporter, 44 h | Potency, µM (highest dose often 41.8 µM), hits mostly inhibitors | 3.4% of 340,000 active; active = well fitted inhibition curve with a large enough effect; inconclusive = small, poorly fitted or top-dose-only effect, or another doubt; inactive = no such curve, though single readings can be large or run the other way
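Infectious HCV cell culture screen: compound-treated cells (1,000/well, pre-plated 4 h) are infected with HCVcc-Cre at roughly 0.5 moi and grown 44 h. Infection is quantified by luciferase signal after 15 min substrate incubation at room temperature.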
Hits are given with their value; i = inactive; ? = inconclusive; nt = not tested or not shown; + = active, no number.

SMILES	CHX counter	FMDV inh	Lassa entry inh	Shiga toxin inh	Marburg entry inh	HCV inh
CCC(NC(=O)CCc1nnc(-c2cc(C)on2)o1)C12CC3CC(CC(C3)C1)C2 (configuration not stated)	17.8	i	i	i	i	i
O=C(CNC1CCCCC1)Nc1cccc([N+](=O)[O-])c1	nt	i	i	nt	i	i
Oc1cccc(/C=N/N2CCCCC2)c1O	40	i	nt	96	nt	i
Cc1cc(OCCCC(=O)NCCc2ccccn2)ccc1Cl	i	i	i	i	i	i
COc1ccc(/C(O)=C2/C(=O)C(=O)N(c3ncccn3)C2c2ccc(OC)c(OC)c2)cc1 (configuration not stated)	i	i	i	i	i	i
Oc1ccc(C=Nc2ccccc2-c2nc3ccccc3[nH]2)c(O)c1	13	i	?	i	i	?
Cc1cc2oc(=O)cc(CN3CCN(C/C=C/c4ccccc4)CC3)c2cc1O	i	nt	nt	i	i	nt
CC(=C/c1ccco1)/C=N/NC(=O)c1ccncc1	i	i	i	i	i	i
Cc1cc(NC(=O)c2cc(-c3cccs3)on2)no1	29	i	i	114	i	i
COc1ccc(C(c2nnnn2Cc2ccccc2)N2CCN(c3nc4ccccc4s3)CC2)cc1 (configuration not stated)	i	i	11µM	i	?	?
Oc1ccccc1/C=N/Nc1ncc(Br)cn1	66	i	i	74	i	?
Cc1nc2ccccc2c2oc(C(=O)NCC3COc4ccccc4O3)cc12 (configuration not stated)	i	?	20.6µM	i	?	10µM
COc1ccc(-c2cc(C(=O)OCC(=O)N(C)C3CCS(=O)(=O)C3)c3ccccc3n2)cc1OC (configuration not stated)	16.9	i	?	i	?	3.16µM
Cc1cc(NC(=O)c2ccccc2Cl)no1	54	i	?	+	i	i
O=S1(=O)CCO[C@H]2Cc3ccccc3[C@H]2N1Cc1ccccc1Br	i	i	nt	i	nt	?
Cc1ccc(S(=O)(=O)N2CCN(S(C)(=O)=O)C2)cc1	i	i	?	i	i	i
O=c1c2sc(-c3ccccc3)cc2nc2n1CCC2	23.8	i	?	25.6	4.47µM	i
O=C(NC1CCCCC1)c1ccc(CS(=O)(=O)Cc2ccccc2F)o1	20	i	i	68	i	i
CC1CCN(S(=O)(=O)c2ccc(NC(=O)c3ccncc3)cc2)CC1	i	?	?	i	?	11µM
Cc1cccc(CNc2ncncc2-c2ccc3c(c2)OCO3)c1	nt	i	nt	nt	nt	nt
COc1ccc(-c2nc(-c3cccnc3)no2)cc1OC	39.1	i	i	46.9	?	i
CC(Nc1ncnc2sccc12)c1ccccc1 (configuration not stated)	i	?	i	i	?	2µM
CC1CN=C(N(C(=O)Nc2ccccc2)c2ccc(S(=O)(=O)N3CCOCC3)cc2)S1 (configuration not stated)	18	i	i	i	i	?
COc1ccc(/C=C/c2ccc3cccc(O)c3n2)c(OC)c1OC	39.0	i	nt	113.1	nt	i
Cc1cc(N)c2ccccc2[n+]1CCCCCCCCCC[n+]1c(C)cc(N)c2ccccc21	nt	?	?	nt	10µM	nt
SMILES	CHX counter	FMDV inh	Lassa entry inh	Shiga toxin inh	Marburg entry inh	HCV inh
O=C1[C@@H]2Cc3c([nH]c4ccccc34)C(c3cccc(Br)c3)N2C(=O)CN1C1CCN(Cc2ccccc2)CC1 (some centres not stated)	18	i	?	i	?	?
O=c1oc(-c2cccc([N+](=O)[O-])c2)nc2ccccc12	i	i	i	nt	i	i
COCCCN=C1NN=C(c2cc(C)n(Cc3ccco3)c2C)CS1	40.1	i	?	127.1	16.4µM	i
O=C(O)c1cccc([N+](=O)[O-])c1C(=O)Nc1cccc2ccccc12	19.5	i	?	nt	i	i
O=C(N/C(=C\c1ccc([N+](=O)[O-])cc1)C(=O)N1CCOCC1)c1ccco1	i	i	i	i	i	i
COc1cc2cc(CN(Cc3cccs3)C(=S)Nc3cccc(C)c3)c(=O)[nH]c2cc1OC	i	nt	i	i	i	i
Cc1nn(Cc2ccccc2)c(C)c1C(=O)OCC(=O)c1cc(C)n(CC(F)(F)F)c1C	i	i	1.8µM	i	?	8.9µM
COc1cccc(-c2nc(-c3ccc(NC(=O)c4cccnc4)cc3)no2)c1	i	?	?	i	?	i
CCCCc1c(C)nc2ccc(C(=O)OCC)cc2c1Cl	i	i	i	i	?	i
CNC(=S)N/N=C/c1ccc(-c2cccc(C(=O)O)c2)o1	61.4	i	?	111.8	?	i
CCCOc1ccc(Nc2nc(SC)ncc2C(=O)OCC)cc1	nt	i	?	nt	i	nt
O=C1CCN(Cc2ccccc2)CCN1CCOc1ccccc1	41.7	i	nt	76.3	nt	?
CC(=O)Nc1ccc2nc(-c3cccs3)[nH]c2c1	27	i	i	68	i	i
O=C(CCS(=O)(=O)c1nc(-c2ccc3c(c2)OCO3)cc(C(F)(F)F)n1)Nc1ccc(F)c(Cl)c1	nt	?	i	nt	i	nt
COc1ccc(-c2cn3ccccc3n2)cc1	31	i	nt	i	nt	i
COc1ccc(-c2cccc([C@H]3[C@@H]4C=CC[C@@H](C)[C@@H]4C(=O)N3Cc3ccccc3)c2)cc1	i	?	nt	i	nt	?
O=C(NCC(c1ccco1)N1CCCC1)c1ccc(Cl)cc1 (configuration not stated)	i	i	i	i	?	i
O=C(Nc1ccc(-c2cn3ccccc3n2)cc1)c1ccc(Cl)cc1	i	i	i	i	i	i
CN(C)/C=C(\C#N)C(=O)Nc1ccc(F)cc1	15.7	i	i	50.3	?	i
CC1(C)C2CCC(C2)C1(C)NC(=O)CN1CCOCC1 (configuration not stated)	i	i	i	i	i	i
Cc1ccccc1C1=NC(c2ccc(F)cc2F)ON1 (configuration not stated)	30	i	i	i	i	i
Cc1ccc(NC(=O)n2ncc3c(C)cccc32)cc1F	72	i	nt	106	nt	i
CCOC(=O)c1c(C)oc2c1c1c(c3ccccc32)OCN(Cc2ccccn2)C1	35	i	?	89	i	i
O=c1c2ccccc2nc2c3ccccc3c(Cl)nn12	i	nt	nt	i	nt	nt
Cc1c(C(=O)N2CCC[C@H]2C(N)=O)oc2c(F)cccc12	29	i	nt	i	nt	i
CC1=NN(C(C#N)c2ccccc2)C(C)(C)C1 (configuration not stated)	i	i	nt	i	nt	i
COc1ccc(/C=N/OCC(=O)N2CCCC2)c(OC)c1	17	i	?	i	?	i
CCC(=O)Nc1ccc2c(c1)ncn2C	i	i	i	i	?	i
Cc1cc(C)cc(NC(=O)Nc2cc(S(=O)(=O)N(C)C)ccc2C)c1	i	i	13µM	i	?	?
Cc1ccc2nc(-c3ccccc3Cl)cc(C(=O)Nc3cc(C)on3)c2c1	i	?	i	i	i	13µM
